These results are taken from PubChem BioAssay (NCI).

About 83,000 compounds went through this panel and 20% of them were active in at least one assay; those are over-represented in the sample as a whole.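 Single-concentration screen, 48 h exposure, 96-well plates. Endpoint: percent growth. Below 10 = active.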 A number with no mark means an inactive call. Calls of active or inactive are those of the source.

In this experiment the test system is HL-60(TB) leukemia. Kind of experiment: NCI-60 one-dose screen, 48 h (100 = growth as untreated, 0 = no growth, -100 = all killed). The settings on record: 10 µM unless noted.
For the compound `OC(c1ccccc1)(c1ccccc1)c1ccccc1-c1ccccc1`, the growth is 82%.

Regarding `C/C=C(/C)n1cnc2c(Nc3ccccn3)nc(Cl)nc21`, the growth was 107%.

As to `COCCNC(=O)Cc1cc(-c2ccc(Cl)cc2)n(-c2ccccc2)c1C`, the growth is 66.4%.

In the case of `CC[C@@H](C(=O)[C@@H](C)[C@@H](O)[C@H](C)[C@@H]1O[C@@H]([C@@H](CC)C(=O)N(CC)CC)CC[C@@H]1C)C1O[C@]2(C=CC(=O)[C@]3(CC[C@@](C)([C@H]4CC[C@](O)(CC)[C@H](C)O4)O3)O2)[C@H](C)C[C@@H]1C` (stereo not given in full), the growth was -36.4% (active).

Turning to `COc1cc2c3c(n([C@H]4CCOC4)c(=O)c2cc1OC)-c1cc2c(cc1C3=O)OCO2`, the growth is 25%.

With `CCO/C=N/C1=C(C#N)C(c2ccc(F)cc2)c2sc3c(F)cccc3c2O1` (stereo not given), the growth was 6.35% (active).

For the compound `OCC1OC(n2cnc3c(NCc4ccco4)ncnc32)C(O)C1O` (stereo not given), the growth is -26.3% (active).

As for `Nc1nc(N)c(N=Nc2ccc(C(=O)O)cc2)c(N)n1`, the growth is 90%.

Turning to `COc1cc(N2CCC(N3CCN(C)CC3)CC2)ccc1Nc1ncnc(Nc2ccccc2S(=O)(=O)C(C)C)n1`, the growth was 102%.

For the compound `NCCSSC/C=C\CSSCCN`, the growth is 59.1%.

Regarding `O=C(OCc1ccc2c(Cl)cc(Cl)c(O)c2n1)N1CCN(C(=O)c2cc3ccccc3[nH]2)CC1`, the growth was 31%.

Consider `COC12CC(=O)C(C(C)=O)=C(O)C1(C)c1c(O)c(C)c(O)c(C(C)=O)c1O2` (stereo not given), for which the growth was 61.7%.

For the compound `CC(NCCC(c1ccccc1)c1ccccc1)c1ccccc1` (stereo not given), the growth was 14.6%.

For `N#Cc1c(-c2ccccc2)cc(-c2ccccc2)n(CCCC(=O)O)c1=O`, the growth is 103%.

Regarding `Cc1cc(Cl)ccc1Nc1nc(C(F)(F)F)ccc1C(=O)N/N=C/c1ccccc1Cl`, the growth is 12.5%.

Consider `O=C(O)C1C[C@](O)(c2ccc(F)cc2)[C@@H](c2ccc(F)cc2)O1` (stereo not given in full), for which the growth is 91.6%.

For the compound `O=C1N(Cc2ccccc2Cl)c2ccccc2C12NN=C(c1ccccc1)S2` (stereo not given), the growth was 58.5%.

For the compound `COc1ccc2c(c1)/C(=C/c1sc(=S)n(Cc3ccco3)c1O)C=N2`, the growth is 3.03% (active).

In the case of `O=C(CCCCC(=O)Oc1c(Cl)cc(Cl)cc1[N+](=O)[O-])Oc1c(Cl)cc(Cl)cc1[N+](=O)[O-]`, the growth was 81.9%.

In the case of `CC(=O)N1Cc2ccccc2C(C)Cc2cc(Cl)ccc21` (stereo not given), the growth is 111%.

For `CC(=O)O[C@H]1CC[C@]2(C)[C@H]3CC[C@@H]4[C@H]5[C@H](C(C)C)CC[C@]5(C(=O)OCC(CO)(CO)N=C(N)N)CC[C@@]4(C)[C@]3(C)CC[C@H]2C1(C)C`, the growth was -24.7% (active).

Turning to `C=C1C(=O)O[C@H]2[C@H]1CC/C(COC(=O)N[C@H](Cc1c[nH]c3ccccc13)C(=O)OC)=C\CC[C@@]1(C)O[C@@H]21`, the growth is -58% (active).

As for `COc1cccc(-c2nc3sccn3c2-c2ccnc(NCCN3CCCNS3(=O)=O)n2)c1`, the growth is 108%.

With `N#Cc1c(-c2ccccc2)cc(-c2ccccc2)n(CCCCC(=O)O)c1=O`, the growth was 102%.

Consider `C#C[C@@]1(O)[C@@H](CO)O[C@@H](n2cc(-c3ccco3)c3c(N)ncnc32)[C@@H]1O`, for which the growth was 89%.
